PubChem BioAssay AID680 (PCMD, 2007)
Screen size: about 62,000 compounds; about 120 (0.19%) were called active. The entries come from a sample that favours actives as a whole. Values without a mark were called inactive. Cut-off read from the data, not from the text of the source: active = inhibition above about 20% (passing the limit was not always enough); inactive = the rest.

These compounds were tested against Coagulation factor XI (Homo sapiens) (UniProt P03951) (assay: FXIa protease inhibitors in compound pools, primary screen, biochemical, 10-compound mixtures (AID 680;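 note: each value is inhibition by a whole ten-compound pool holding the compound; 0% = enzyme with no mixture and 100% = wells lacking enzyme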)). Details: purified FXIa, fluorogenic substrate, pooled mixtures; at 5 µM; hits give high values.
Coagulation factor XI (Homo sapiens), sequence (P03951 19-387 limits assumed): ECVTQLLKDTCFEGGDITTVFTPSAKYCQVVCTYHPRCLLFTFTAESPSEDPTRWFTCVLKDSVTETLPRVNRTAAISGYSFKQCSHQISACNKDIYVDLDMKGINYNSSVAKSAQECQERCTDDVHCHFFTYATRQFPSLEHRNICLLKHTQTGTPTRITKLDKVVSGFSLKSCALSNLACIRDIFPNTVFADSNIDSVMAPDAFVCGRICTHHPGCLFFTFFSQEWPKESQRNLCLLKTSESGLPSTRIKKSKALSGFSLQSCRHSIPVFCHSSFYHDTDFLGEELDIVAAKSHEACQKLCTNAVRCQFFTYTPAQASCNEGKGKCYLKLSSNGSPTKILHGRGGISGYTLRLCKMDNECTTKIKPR
Coagulation factor XI (Homo sapiens), sequence (P03951 388-625 limits assumed): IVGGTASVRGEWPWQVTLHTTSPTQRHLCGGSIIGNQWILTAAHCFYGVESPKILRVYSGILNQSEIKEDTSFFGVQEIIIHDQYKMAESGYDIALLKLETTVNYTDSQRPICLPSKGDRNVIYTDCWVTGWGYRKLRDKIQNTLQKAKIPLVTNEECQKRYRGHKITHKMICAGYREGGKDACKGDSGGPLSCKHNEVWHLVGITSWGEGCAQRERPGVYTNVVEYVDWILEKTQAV

| SMILES | inhibition |
| --- | --- |
| COc1ccc(NC(=O)c2c(SC)nsc2SC)cc1 | 4.24% |
| Cc1ccccc1Cn1c(=O)[nH]c2ccccc21 | 4.81% |
| COC(=O)[C@H](Cc1ccccc1)NC(=O)N1CC(C)OC(C)C1 (stereo partly specified) | -17.5% |
| Cc1cn(COC/C=C/c2ccccc2)c(=O)[nH]c1=O | -1.04% |
| COc1ccc(CCNC(=O)C2CCCN(Cc3nc(-c4cccc(Cl)c4)oc3C)C2)cc1OC (stereo unspecified) | 10.1% |
| CCOC(=O)Cn1c(=O)oc2cc(S(=O)(=O)NCC3CCCO3)ccc21 (stereo unspecified) | 5.99% |
| CCC(=O)c1cc2c(cc1NC(=O)c1cccs1)OCCO2 | 1.74% |
| N#Cc1nc(Cc2cccc3ccccc23)oc1NCc1ccc2c(c1)OCO2 | 3.7% |
| COc1ccc2c(CC(=O)Nc3nnc(C4CC4)s3)coc2c1 | 4.86% |
| Cc1ccc(S(=O)(=O)C(C#N)c2nc3ccccc3nc2N2CCCC2)cc1C (stereo unspecified) | -0.215% |
| Cc1cc(NS(=O)(=O)c2ccccc2)no1 | 7.83% |
| CC(C)CNC(=O)c1cc(-c2ccc(Br)cc2)on1 | 5.53% |
| CN(C)S(=O)(=O)c1ccc(Oc2ccc(S(=O)(=O)N(C)C)cc2)cc1 | 7.21% |
| Cc1cccc(NC(=O)CSC(N)=O)c1C | 4.87% |
| COC(=O)CCNc1ccc2c(c1)OCCO2 | -1.79% |
| COc1ccc(CCNS(=O)(=O)c2ccc(C(=O)NCc3ccco3)cc2)cc1OC | 2.31% |
| CC1CCN(c2nc3c(c(=O)[nH]c(=O)n3C)n2CCCc2ccccc2)CC1 | -1.49% |
| O=C(Nc1nnc(CCc2ccccc2)s1)C1CCCO1 (stereo unspecified) | 21.3% (active) |
| O=C(Nc1ccc(Cl)cn1)c1cnn2cccnc12 | 3.33% |
| c1ccc2c(CNn3cnnc3)cccc2c1 | 7.96% |
| N#CC(C(N)=O)=C1CCC2(CC1)OCCCCO2 | 4.44% |

| SMILES | inhibition |
| --- | --- |
| O=C(Cn1nc(Cc2cccnc2)c2ccccc2c1=O)NCC1CCCO1 (stereo unspecified) | 1.16% |
| COc1ccc(CCNC(=O)CSc2nnc(CNC(=O)c3cccs3)o2)cc1OC | 4.31% |
| CCOc1ccccc1NC(=O)Nc1cc(OC)ccc1OC | 1.07% |
| Cc1ccc2nc(NCCCNC(=O)c3cnccn3)c(C#N)cc2c1 | -0.515% |
| O=C(CN1CCN(c2ccccc2F)CC1)c1ccc2c(c1)OCO2 | 4.78% |
| CC(=O)NC(C)(C)C1CC=C(C)/C(=N\O)C1 (stereo unspecified) | 6.99% |
| COc1ccc(CN2C(=O)CN=C2Nc2ccc(C)cc2C)cc1 | 9.03% |
| CC1COC2C(O1)N(S(C)(=O)=O)CCN2S(C)(=O)=O (stereo unspecified) | 1.71% |
| CCOC(=O)C1=C(C)NC(C)=C(C(=O)OCC)C1C1=COCCO1 | -9.31% |
| CC(C)CCNC(=O)CCNS(=O)(=O)c1ccc(Cl)cc1 | 6.13% |
| Cc1ccccc1-c1nc(CS(=O)(=O)CC(=O)N2CCc3ccccc3C2)c(C)o1 | 11.3% |
| O=C1CSC(c2cccc(F)c2)N1c1ccccc1F (stereo unspecified) | 1.83% |
| CCOc1ccc(/C(O)=C2/C(=O)C(=O)N(Cc3cccnc3)C2c2ccc(N(C)C)cc2)c(C)c1 (stereo unspecified) | -2.04% |
| CCNc1nc(NCC)nc(N(C)n2cnnc2)n1 | -3.07% |
| C=CCn1c(SCc2nnc(-c3ccccc3)o2)nnc1C(O)c1ccccc1 (stereo unspecified) | -17.4% |
| COC(=O)C1=C(C)N(C)C(C)=C(C(=O)OC)C1c1cccc(Br)c1 | 4.43% |
| CC(C)(C)Oc1ncc(Br)c(OC(C)(C)C)n1 | -2.49% |
| CCn1cc(C(=O)N2CCN(C3CCCCC3)CC2)c2cc(OC)c(OC)cc2c1=O | 4.42% |
| CCN1C(=O)/C(=C2\SC(N3CCCCC3)=NC2=O)c2ccccc21 | -7.47% |
| Fc1ccc(-c2nnc(CSc3nnc(-c4ccc5c(c4)OCO5)o3)o2)cc1 | 0.485% |
| CC12CN(Cc3ccccc3)CC(C)(CN(Cc3ccccc3)C1)C2=NO | -5.8% |

| SMILES | inhibition |
| --- | --- |
| CC1CN(c2cc(=O)n(-c3cccc(Br)c3)c(=O)[nH]2)CC(C)O1 (stereo unspecified) | 6.23% |
| COc1ccc(CCN2CNc3c(c(=O)n(C)c(=O)n3C)C2)cc1OC | 10.4% |
| Fc1ccccc1OCCSc1nc2ccccc2o1 | 5.06% |
| CC(C)c1ccc(NC(=O)NC2CCCCC2)cc1 | -11.2% |
| CCCc1[nH]nc2c1C(c1ccc(Br)s1)C(C#N)=C(N)O2 (stereo unspecified) | 7.01% |
| CCSC(C)CC1C/C(=N/O)c2c(C)noc2C1 (stereo unspecified) | 0.87% |
| CS(=O)(=O)N1CCCC(C(=O)N2CCOCC2)C1 (stereo unspecified) | 6.58% |
| Cc1ccc(C(=O)O)cc1S(=O)(=O)NCC1CCCO1 (stereo unspecified) | 8.82% |
| CC1Cc2ccccc2N1C(=O)Cn1cnc2ccccc2c1=O (stereo unspecified) | 3.86% |
| C[N+](C)(C)CCOP(=O)([O-])OC[C@H](O)CO | 4.21% |
| O=C(Cn1cnc2c(cnn2-c2ccc(F)cc2)c1=O)NCCc1ccccc1 | -10.3% |
| CCN(CC)CCCNC(=O)c1cc(-c2cccc(Cl)c2)on1 | 5.02% |
| COc1cccc2c(C)c(C(=O)O)[nH]c12 | -18% |
| O=C(c1ccccc1)c1ccc2nc(N3CCCCC3)c3nncn3c2c1 | 5.07% |
| Cc1ccc(-c2csc3nnc(SCC(=O)NCc4ccco4)n23)cc1 | 25.9% (active) |
| COc1cccc(NC(=O)CN(C)S(=O)(=O)c2ccc(C)cc2)c1 | -2.5% |
| CC(C)(C)n1c(=O)[nH]c2c(c1=O)CCC2 | 5.49% |
| CCSc1nc2c(c(=O)[nH]1)C(c1cccnc1)C(C(=O)OC(C)C)=C(C)N2 (stereo unspecified) | 7.07% |
| CCc1ccc(-c2nnn(Cc3nc4ccccc4s3)n2)cc1 | 9.76% |
